Source: PubChem BioAssay (Buhrlage Lab, Dana-Farber Cancer Institute and Novartis Institutes for BioMedical Research (Cambridge, Mass))
Sampled rows, rich in hits. Any-hit rate of the full collection: about 5%.
USP10 block: blocks human USP10 ubiquitin-rhodamine cleavage | Q14694 | purified USP10, Ub-rhodamine fluorescence, 60 min | inhibition, % at 20 µM | 1.1% of 47,000 active | AID 1645856
Target sequence (Q14694 whole entry, looked up): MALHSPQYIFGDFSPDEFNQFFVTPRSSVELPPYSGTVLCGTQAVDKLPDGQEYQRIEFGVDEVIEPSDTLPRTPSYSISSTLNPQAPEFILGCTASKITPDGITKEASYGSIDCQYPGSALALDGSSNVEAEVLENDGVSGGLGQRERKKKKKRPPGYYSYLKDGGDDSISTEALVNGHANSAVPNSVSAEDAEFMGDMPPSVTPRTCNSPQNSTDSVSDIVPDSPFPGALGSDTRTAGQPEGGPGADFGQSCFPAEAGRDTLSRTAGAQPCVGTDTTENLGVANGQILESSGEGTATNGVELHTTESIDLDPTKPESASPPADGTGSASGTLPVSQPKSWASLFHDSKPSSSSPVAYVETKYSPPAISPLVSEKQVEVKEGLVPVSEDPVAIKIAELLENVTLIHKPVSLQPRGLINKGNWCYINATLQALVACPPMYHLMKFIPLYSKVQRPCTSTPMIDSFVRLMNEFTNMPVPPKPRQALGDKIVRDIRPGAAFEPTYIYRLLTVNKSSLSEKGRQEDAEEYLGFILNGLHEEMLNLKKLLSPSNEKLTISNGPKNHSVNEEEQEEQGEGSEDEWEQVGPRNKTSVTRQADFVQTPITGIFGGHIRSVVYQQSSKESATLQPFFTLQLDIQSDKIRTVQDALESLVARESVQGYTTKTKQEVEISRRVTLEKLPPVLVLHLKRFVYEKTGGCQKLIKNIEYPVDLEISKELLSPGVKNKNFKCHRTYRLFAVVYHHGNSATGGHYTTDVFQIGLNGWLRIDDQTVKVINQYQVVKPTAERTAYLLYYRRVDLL
USP8 block: inhibitors of human USP8 deubiquitinase. P40818. purified USP8, Ub-rhodamine cleavage fluorescence, 30 min. inhibition, % at 20 µM. 4.2% of 47,000 active. AID 1645853
USP7 block: inhibitors of human USP7 deubiquitinase; Q93009; purified USP7, Ub-rhodamine cleavage fluorescence; inhibition, % at 20 µM; 0.3% of 47,000 active
UCHL1 block: blocks human UCHL1 ubiquitin-rhodamine cleavage; inhibition, % at 20 µM; P09936; 0.2% of 47,000 active; purified UCHL1, Ub-rhodamine cleavage fluorescence
* marks the source's active call; other numbers are inactive results. Rule as the data show it: active = inhibition above about 30%; inactive = the rest.

O=C1CC(c2ccc(Cl)cc2)c2c(nc(-c3ccccc3)[nH]c2=O)N1 (centres undefined) was read as USP10 block 12.0, USP8 block 61.4*, USP7 block 16.1 and UCHL1 block 0.7.
Cc1cc(=O)oc2c1c(C)nn2-c1cccc(F)c1 was read as USP10 block -2.9, USP8 block -37.2, USP7 block -35.7 and UCHL1 block -0.7.
Cc1ccc(Nc2c(-c3ccccc3O)nc3c[n+](CC(N)=O)ccn23)cc1 was read as USP10 block -0.5, USP8 block 36.5*, USP7 block -4.8 and UCHL1 block 4.2.
`Cc1ccccc1CNC(=O)c1cc2occc2c(Nc2ccc(F)cc2)n1` gave USP10 block 23.8, USP8 block 55.4*, USP7 block 11.0 and UCHL1 block 1.7.
Cc1ccc(NC(=O)CCC(=O)N2CCCn3nc(C)cc32)c(Cl)c1 was read as USP10 block -3.1, USP8 block -16.0, USP7 block -3.0 and UCHL1 block -2.4.
O=C(O)CCCCc1cc(O)cc(O)c1 was read as USP10 block -8.7, USP8 block -42.6, USP7 block -17.1 and UCHL1 block -10.9.
Cc1ccc(CNC(=O)Cn2cc(S(=O)(=O)Cc3ccccc3)c3ccccc32)cc1 was read as USP10 block 1.9, USP8 block 37.9*, USP7 block 0.9 and UCHL1 block 0.3.
For CC(Oc1ccc(C(C)C)cc1)C(=O)Nc1nonc1-c1ccccc1 (centres undefined) the results were USP10 block 12.6, USP8 block 8.7, USP7 block 3.0 and UCHL1 block 1.5.
Screening Cc1nc2ccccn2c(=O)c1Cc1nnc(SCC(=O)Nc2ccc(F)cc2)n1C returned USP10 block 3.0, USP8 block 4.9, USP7 block 1.8 and UCHL1 block -0.1.
COc1ccc(NC(=O)CN2CC(C)Sc3ccccc32)cc1 (centres undefined) was read as USP10 block -4.1, USP8 block 43.7*, USP7 block 2.0 and UCHL1 block 1.4.
Screening COc1ccccc1OCc1nnc(SCC(=O)c2ccc(F)cc2)n1C returned USP10 block -1.3, USP8 block -7.0, USP7 block -4.2 and UCHL1 block 0.0.
Cc1ccc2[nH]c(=O)c(CN(CC3COCCO3)S(=O)(=O)c3ccc(F)cc3)cc2c1 (centres undefined) was read as USP10 block 23.0, USP8 block 35.1*, USP7 block 5.4 and UCHL1 block 0.0.
`O=C(CC(c1cccc(F)c1)n1cccc1)Nc1ccc2c(c1)OCO2` (centres undefined) gave USP10 block 6.8, USP8 block 44.8*, USP7 block -0.6 and UCHL1 block 6.2.
Cc1ccc(CS(=O)(=O)c2cn(CC(=O)NCCc3ccccc3)c3ccccc23)cc1 was read as USP10 block 16.7, USP8 block 24.9, USP7 block 7.0 and UCHL1 block 0.3.
CCOC(=O)c1ccc(NC(=O)CSc2cc(C)[nH]c(=O)n2)cc1 was read as USP10 block -3.2, USP8 block -8.1, USP7 block 6.1 and UCHL1 block 4.8.
`CC(C)(C)c1nocc1C(=O)N1CCOCC1` gave USP10 block 0.7, USP8 block 2.6, USP7 block 4.8 and UCHL1 block 2.4.
CC1=CC(=O)OCC1 was read as USP10 block -3.8, USP8 block -23.8, USP7 block 2.3 and UCHL1 block -2.5.
O=C(CSc1n[nH]c2nc3ccccc3n12)Nc1ccc2c(c1)OCO2 was read as USP10 block 10.4, USP8 block 30.3*, USP7 block 3.9 and UCHL1 block 3.0.
`Cc1ccc2occ(CC(=O)Nc3ccc(C)c(C)c3)c2c1` gave USP10 block 8.5, USP8 block 23.6, USP7 block 5.4 and UCHL1 block 4.5.
For O=C(NCc1ccc2c(c1)OCO2)[C@@H]1C=CCN1C(=O)C1CC1 the results were USP10 block -2.0, USP8 block -0.4, USP7 block 1.1 and UCHL1 block 1.3.
`O=C1CC(c2ccccc2)n2nc(NC(=O)c3ccccc3F)nc2N1` (centres undefined) gave USP10 block 0.4, USP8 block 44.1*, USP7 block 0.5 and UCHL1 block -1.3.
CCOc1ccc(-n2ccnc(SCC(=O)Nc3ccccc3Cl)c2=O)cc1 was read as USP10 block -1.4, USP8 block 52.8*, USP7 block 20.6 and UCHL1 block -2.4.
